# Test results taken from PubChem BioAssay AID488890 (Southern Research Specialized Biocontainment Screening …, 2010).
# Hit rate of the full screen: of about 320,000 compounds, about 1,300 (0.41%) were called active. Another 3% or so got no clear call; they are omitted. The rule behind the calls is not given here. Only a sample is shown. Results with a measured potency or affinity are listed apart.
# Test: growth inhibition of non-replicating M. tuberculosis (AID 488890);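 note: plate controls were DMSO cells for no effect and high antibiotic wells for full effect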
# Settings: Mycobacterium tuberculosis non-replicating, at 25 µM, stronger effect = higher value
row,SMILES,inhibition [%]
1,Cn1ncc2c(Nc3ccc(Br)cc3)nc(Nc3ccc(Br)cc3)nc21,9.77
2,O=C(N/N=C/c1cn(-c2ccccc2)nc1-c1cccs1)c1ccncc1,48.3
3,O=C(N/N=C/c1cn(-c2ccccc2)nc1-c1cc2ccccc2o1)c1ccncc1,42.8
4,COc1ccc(N=C2NC(=O)C(CC(=O)NCCc3ccc(OC)c(OC)c3)S2)cc1 (stereo unspecified),14.1
5,CC(NC(=O)c1ccc2c(=O)n3c(nc2c1)CCC3)c1ccc(S(N)(=O)=O)cc1 (stereo unspecified),-7.93
6,Cc1ccc(S(=O)(=O)N2CCCN(C(=O)c3cc4ccccc4[nH]3)CC2)cc1,11.2
7,COc1cccc(NC(=O)NNS(=O)(=O)c2ccc(OC)cc2OC)c1,-16.4
8,Oc1c(C(c2ccccn2)N2CCCCC2)cc(Cl)c2cccnc12 (stereo unspecified),75.4
9,CN1CCN(C(c2cccnc2)c2ccc3cccnc3c2O)CC1 (stereo unspecified),28.6
10,CCCCOc1ccc(NC(=O)CSc2nnnn2C)cc1,18.5
11,Cn1cccc1/C=C1/C(=O)NC(=O)N(Cc2ccc(F)cc2)C1=O,74.5
12,Cn1cccc1/C=C1\C(=O)NC(=O)N(Cc2ccccc2)C1=O,73
13,CC1CN(c2nc3ccccn3c(=O)c2C=O)CC(C)O1 (stereo unspecified),1.76
14,CCn1nnc(NC(=O)c2ccc(-c3ccccc3[N+](=O)[O-])o2)n1,9.81
15,CCCn1nnc(NC(=O)c2ccc(-c3cccc(Cl)c3)o2)n1,59.5
16,CCn1nnc(NC(=O)Cc2ccc(Cl)cc2)n1,11.1

row,SMILES,inhibition [%]
1,CCn1nnc(NC(=O)c2ccc(Br)o2)n1,-5.58
2,CCCCc1ccc(-c2nc(-c3ccncc3)no2)cc1,22.1
3,CC1=C(C(=O)Nc2ccccc2)S(=O)(=O)CCO1,68.2
4,Cc1ccc(NC(=O)c2ccccc2)cc1,25.8
5,CCOc1cc(C(=O)Nc2cc(=O)n(C)c(=O)n2C)cc(OCC)c1OCC,1.17
6,Cc1cc(Cl)ccc1C(=O)C1CCCN(C(=O)c2cc(C(C)C)no2)C1 (stereo unspecified),45.6
7,CCc1ccccc1NC(=O)N1CCc2ccccc2C1,-17.5
8,CCCCNC(=O)N1CCc2[nH]c3ccccc3c2C1,5.76
9,CCOC(=O)C1=NN(C(=O)c2ccccc2)C(O)(c2ccc(C)cc2)C1 (stereo unspecified),73.7
10,COC(=O)C1=NN(C(=O)c2ccc(Cl)cc2)C(O)(c2ccccc2)C1 (stereo unspecified),79.6
11,Cc1cn(C(=O)c2cccc(Br)c2)c(C)n1,-0.97
12,COC(=O)C1=NN(C(=O)c2cccc(Br)c2)C(O)(c2ccc(Cl)cc2)C1 (stereo unspecified),75.6
13,CCOC(=O)N1N=C(C)CC1(O)c1ccccc1 (stereo unspecified),-14.8
14,COC(=O)C1=NN(C(=O)c2ccccc2)C(O)(c2ccc([N+](=O)[O-])cc2)C1 (stereo unspecified),21.5
15,OCCC1CN(Cc2nc3ccccc3s2)CCN1C1CCCC1 (stereo unspecified),-3.44
